Results filed as inconclusive are left out. Calls of active or inactive are those of the source. Unless noted, the call rests on the fitted dose curve; in most records, active means well fitted curve in the direction sought with a large enough effect; inconclusive means small, poorly fitted or top-dose-only effect, or another doubt; inactive means no such curve, though single readings can be large; an effect the other way counts as inactive or inconclusive.
Legend:
[1] = target: Glucocorticoid receptor (Homo sapiens) (UniProt P04150); assay: GR-GFP Redistribution (AID 450;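 active means compounds whose dose series gives a full or clear partial fitted curve of increased nuclear translocation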; further: potency means the concentration at half of the fitted maximal effect); conditions: U2OS GR-GFP nuclear translocation, laser cytometry, 2 h
Sequence of Glucocorticoid receptor (Homo sapiens) (P04150 whole entry, looked up): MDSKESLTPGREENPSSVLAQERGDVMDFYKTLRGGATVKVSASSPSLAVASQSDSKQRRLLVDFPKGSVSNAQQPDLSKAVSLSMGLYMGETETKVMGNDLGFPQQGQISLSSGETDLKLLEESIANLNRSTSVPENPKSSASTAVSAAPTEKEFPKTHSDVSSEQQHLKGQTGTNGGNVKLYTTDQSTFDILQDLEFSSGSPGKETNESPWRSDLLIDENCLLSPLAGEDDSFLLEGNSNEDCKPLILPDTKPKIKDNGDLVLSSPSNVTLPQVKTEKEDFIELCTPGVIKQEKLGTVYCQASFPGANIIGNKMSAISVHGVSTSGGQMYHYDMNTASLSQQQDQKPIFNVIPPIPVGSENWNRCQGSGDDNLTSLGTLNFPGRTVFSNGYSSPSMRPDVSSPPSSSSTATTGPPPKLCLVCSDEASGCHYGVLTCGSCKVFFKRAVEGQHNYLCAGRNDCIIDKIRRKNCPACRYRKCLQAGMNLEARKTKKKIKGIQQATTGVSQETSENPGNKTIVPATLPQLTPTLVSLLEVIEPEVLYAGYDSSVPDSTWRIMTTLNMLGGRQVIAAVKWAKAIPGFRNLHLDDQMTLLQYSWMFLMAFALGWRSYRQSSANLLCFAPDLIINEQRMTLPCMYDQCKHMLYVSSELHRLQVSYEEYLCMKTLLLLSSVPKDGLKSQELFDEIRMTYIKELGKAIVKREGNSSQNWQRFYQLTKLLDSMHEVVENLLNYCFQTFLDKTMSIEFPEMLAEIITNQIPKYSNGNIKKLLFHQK

[2] = target: Luciferin 4-monooxygenase (Photinus pyralis) (UniProt P08659); assay: Biochemical firefly luciferase enzyme assay for NPC (AID 624030);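 further: purified P. pyralis luciferase at 10 nM with luciferin and ATP substrate; nearly all actives have a fitted effect of over 70% in size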; conditions: purified P. pyralis luciferase, luminescence, 5 min; series mostly up to 58.6 µM
Sequence of Luciferin 4-monooxygenase (Photinus pyralis) (P08659 whole entry, looked up): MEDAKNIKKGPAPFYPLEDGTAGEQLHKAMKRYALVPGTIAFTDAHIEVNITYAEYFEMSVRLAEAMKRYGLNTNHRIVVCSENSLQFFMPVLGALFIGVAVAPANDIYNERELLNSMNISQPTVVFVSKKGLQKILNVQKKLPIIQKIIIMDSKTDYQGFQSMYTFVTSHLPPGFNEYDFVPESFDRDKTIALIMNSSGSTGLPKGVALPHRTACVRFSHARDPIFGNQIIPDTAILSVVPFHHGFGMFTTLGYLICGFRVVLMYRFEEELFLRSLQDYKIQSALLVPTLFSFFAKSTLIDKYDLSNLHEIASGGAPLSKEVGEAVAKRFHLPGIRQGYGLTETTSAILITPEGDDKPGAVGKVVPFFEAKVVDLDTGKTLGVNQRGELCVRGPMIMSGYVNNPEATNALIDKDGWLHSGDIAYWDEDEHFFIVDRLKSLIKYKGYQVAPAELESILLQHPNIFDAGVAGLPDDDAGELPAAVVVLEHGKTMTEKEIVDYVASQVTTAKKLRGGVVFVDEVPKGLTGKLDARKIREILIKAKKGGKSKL
In short: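 Purified P. pyralis luciferase at 10 nM in 50 mM Tris Acetate (final), luminescence read within 5 minutes of enzyme addition to compounds. Activity normalised to PTC124 versus DMSO; concentration-response curves classed by r2, magnitude and activity.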

[3] = S16 Schwann cell viability assay (CellTiter-Glo assay) (AID 624031); conditions: S16 rat Schwann cells viability, 24 h; series mostly up to 57.5 µM;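 further: cellular ATP luminescence as a viability measure; nearly all actives have a fitted effect of over 70% in size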
In short: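 Native S16 rat Schwann cells in DMEM/10% FBS without phenol red were incubated overnight, then exposed to compounds for 24 h at 37 °C/5% CO2. Viability was read as ATP luminescence (CellTiter-Glo), normalized to no-cell wells and DMSO (0%).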

[4] = S16 Schwann cell PMP22 intronic element firefly luciferase assay (AID 624032); conditions: S16 rat Schwann cells, PMP22 element FLuc, 24 h; series mostly up to 57.5 µM; further: nearly all actives have a fitted effect of over 30% in size
In short: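 Rat S16 Schwann cells stably carrying firefly luciferase driven by a PMP22 intronic element, in 10% FBS, treated 24 h at 37 C. ONE-Glo luminescence normalized to PTC124 control and DMSO (0%); curves classed by r2, magnitude and activity.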

[5] = S16 Schwann cell PMP22 intronic element beta-lactamase assay (AID 624044; calls by dose curve; further: nearly all actives have a fitted effect of over 15% in size); conditions: S16 rat Schwann cells, PMP22 element beta-lactamase FRET, 24 h; ratio activity, negative = inhibition: at 38.3 µM (top of the series) unless noted
In short: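 Rat S16 Schwann cells with beta-Lac driven by a PMP22 intronic element, compound-treated 24 h at 37 °C. LiveBLAzer FRET B/G read: 460 nm normalized to potassium clavulanate vs DMSO; 535 nm FRET as viability; concentration-effect curves classified.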

[6] = tested on: 7G8; assay: qHTS profiling for inhibitors of Plasmodium falciparum proliferation (AID 504749); further: nearly all actives have a fitted effect of over 60% in size; conditions: P. falciparum in erythrocytes, SYBR Green DNA, 72 h; series mostly up to 12.8 µM
In short: (§1)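 Readout was DNA-dye fluorescence from lysed cultures, ex 485/em 535 nm. Parasitized red cells had grown 72 h with compound; data scaled between 0.29 uM artemisinin and DMSO wells and corrected using vehicle-only plates.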

[7] = tested on: AA1029; assay: as above; conditions: P. falciparum in erythrocytes, SYBR Green DNA, 72 h; series mostly up to 28.7 µM
In short: as §1

[8] = tested on: CP191; assay: as above; conditions: P. falciparum in erythrocytes, SYBR Green DNA, 72 h; series mostly up to 28.7 µM
In short: as §1

[9] = tested on: CP260; assay: as above; conditions: P. falciparum in erythrocytes, SYBR Green DNA, 72 h; series mostly up to 28.7 µM
In short: as §1

[10] = tested on: CP291; assay: as above; conditions: P. falciparum in erythrocytes, SYBR Green DNA, 72 h; series mostly up to 28.7 µM
In short: as §1

[11] = tested on: CP297; assay: as above; conditions: P. falciparum in erythrocytes, SYBR Green DNA, 72 h; series mostly up to 28.7 µM
In short: as §1

[12] = tested on: CP315; assay: as above; conditions: P. falciparum in erythrocytes, SYBR Green DNA, 72 h; series mostly up to 28.7 µM
In short: as §1

[13] = tested on: CP335; assay: as above; conditions: P. falciparum in erythrocytes, SYBR Green DNA, 72 h; series mostly up to 12.8 µM
In short: as §1

[14] = tested on: DIV14; assay: as above; conditions: P. falciparum in erythrocytes, SYBR Green DNA, 72 h; series mostly up to 28.7 µM
In short: as §1

[15] = tested on: DIV17; assay: as above; conditions: P. falciparum in erythrocytes, SYBR Green DNA, 72 h; series mostly up to 28.7 µM
In short: as §1

[16] = tested on: Dd2; assay: as above; conditions: P. falciparum in erythrocytes, SYBR Green DNA, 72 h; series mostly up to 28.7 µM
In short: as §1

[17] = tested on: ICS; assay: as above; conditions: P. falciparum in erythrocytes, SYBR Green DNA, 72 h; series mostly up to 28.7 µM
In short: as §1

[18] = tested on: JCK; assay: as above; conditions: P. falciparum in erythrocytes, SYBR Green DNA, 72 h; series mostly up to 28.7 µM
In short: as §1

[19] = tested on: N140; assay: as above; conditions: P. falciparum in erythrocytes, SYBR Green DNA, 72 h; series mostly up to 28.7 µM
In short: as §1

[20] = tested on: TAB165; assay: as above; conditions: P. falciparum in erythrocytes, SYBR Green DNA, 72 h; series mostly up to 28.7 µM
In short: as §1

Measured: Potency

C[C@H]1CN(C2CCC(C#N)(c3ccc(F)cc3)CC2)CC[C@@]1(C(=O)O)c1ccccc1 (stereo partly drawn)
inactive: [1] > 20.6 µM | [2] | [3] | [4] | [5] | [6] | [7] | [8] | [9] | [10] | [11] | [12] | [13] | [14] | [15] | [16] | [17] | [18] | [19] | [20]

N[C@H]1C[C@H]1c1ccccc1
not listed: [1] | [9]
inactive: all other assays above

Reference: PubChem BioAssay (NCATS)
